Data: PubChem BioAssay (NCI)
The panel holds about 79,000 compounds, 15% with a hit somewhere; the sample as a whole holds those more often. Values without a mark were called inactive. The source made the active and inactive calls. Cut-off read from the data, not from the text of the source: active = growth inhibition above about 70%; inactive = the rest.

How the values were obtained:
[1] = NCI Yeast Anticancer Drug Screen. Data for the rad50 strain (AID 155);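 note: 0% = growth of vehicle-only cultures of the same strain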; conditions: S. cerevisiae rad50 strain growth inhibition; at 50.0 µM; hits give high values
Outline: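 Yeast carrying a defined DNA repair defect were exposed to test compounds, and growth was compared with vehicle-treated controls to give percent inhibition.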

[2] = NCI Yeast Anticancer Drug Screen. Data for the mec2-1 strain (AID 157); conditions: S. cerevisiae mec2-1 strain, at 50.0 µM, hits give high values
Outline: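 Test agents were screened against the mec2-1 yeast strain, with defined DNA repair or cell cycle alteration. Growth was scored as inhibition against vehicle-only controls.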

[3] = NCI Yeast Anticancer Drug Screen. Data for the sgs1 mgt1 strain (AID 161);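 note: 0% = growth of cultures given vehicle only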; conditions: S. cerevisiae sgs1 mgt1 strain, at 50.0 µM, hits give high values
Outline: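 Mutant yeast exposed to compound; growth scored against vehicle-only wells.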

[4] = NCI Yeast Anticancer Drug Screen. Data for the cln2 rad14 strain (AID 165);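 note: 0% = growth equal to vehicle treated cultures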; conditions: S. cerevisiae cln2 rad14 strain, at 50.0 µM, hits give high values
Outline: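 Growth of compound-exposed yeast (cln2 rad14 genotype) measured and expressed as inhibition relative to vehicle.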

[5] = NCI Yeast Anticancer Drug Screen. Data for the bub3 strain (AID 167); conditions: S. cerevisiae bub3 mutant strain, at 50.0 µM, hits give high values
Outline: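 Compounds were applied to a genetically altered yeast strain carrying a cell-cycle control defect. Growth inhibition was scored against vehicle-treated controls.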

[6] = NCI Yeast Anticancer Drug Screen. Data for the mlh1 rad18 strain (AID 175); conditions: S. cerevisiae mlh1 rad18 strain growth inhibition; at 50.0 µM; hits give high values
Outline: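 In this whole-cell yeast screen, a strain with altered DNA damage repair is challenged with compound, and its growth is measured against matched vehicle-treated controls.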

**Q.** With `CCCCCCCCCCCCCCC[N+](C)(C)C` as the compound, how does the growth inhibition [1] read?
**A.** 99.5% (active)

**Q.** What about the growth inhibition [2] of the same compound?
**A.** 99.3% (active)

**Q.** And the growth inhibition [3]?
**A.** 36.1%

**Q.** And the growth inhibition [4]?
**A.** 99.2% (active)

**Q.** And the growth inhibition [5]?
**A.** 97.5% (active)

**Q.** And the growth inhibition [6]?
**A.** 99.5% (active)

**Q.** What does the source list for `COC(=O)C1(OC(=O)Sc2ccccc2)CCN(C)CC1`?
**A.** growth inhibition [1]: -19.8%; growth inhibition [2]: -5.95%; growth inhibition [3]: -7.15%; growth inhibition [4]: 15.4%; growth inhibition [5]: -7.55%; growth inhibition [6]: -25.1%

**Q.** With `O=C(O)C1=C(c2ccccc2)C=C(c2ccccc2)C1` as the compound, how does the growth inhibition [1] read?
**A.** 0%

**Q.** What about the growth inhibition [2] of the same compound?
**A.** 0.2%

**Q.** And the growth inhibition [3]?
**A.** 12.8%

**Q.** And the growth inhibition [4]?
**A.** -33%

**Q.** And the growth inhibition [5]?
**A.** 48%

**Q.** And the growth inhibition [6]?
**A.** 28.9%

**Q.** With `CN(C(=O)c1cccs1)C(=S)N1CCN(c2ccccn2)CC1` as the compound, how does the growth inhibition [1] read?
**A.** -84.2%

**Q.** And the growth inhibition [2]?
**A.** -57.6%

**Q.** And the growth inhibition [3]?
**A.** -2.4%

**Q.** What about the growth inhibition [4] of the same compound?
**A.** -11.8%

**Q.** What about the growth inhibition [5] of the same compound?
**A.** -7.85%

**Q.** And the growth inhibition [6]?
**A.** -29.6%

**Q.** Which results are given for `CCCCOC(=S)Nc1ccc(S(=O)(=O)c2ccc(NC(=S)OCCCC)cc2)cc1`?
**A.** growth inhibition [1]: 23.4%; growth inhibition [2]: 0.15%; growth inhibition [3]: 13.4%; growth inhibition [4]: 9.35%; growth inhibition [5]: -4.9%; growth inhibition [6]: -9.65%

**Q.** Which growth inhibition [1] does the source give for `CN(C)CCN1CCc2c([nH]c3ccccc23)C1c1cccnc1` (stereo not given) here?
**A.** -55.6%

**Q.** And the growth inhibition [2]?
**A.** -24.8%

**Q.** And the growth inhibition [3]?
**A.** -4.2%

**Q.** What about the growth inhibition [4] of the same compound?
**A.** 6.25%

**Q.** And the growth inhibition [5]?
**A.** -18.2%

**Q.** What about the growth inhibition [6] of the same compound?
**A.** -38.2%

**Q.** What does the source list for `Cc1cc(S(=O)(=O)Nc2nc(N)nc(N3CCCCC3)n2)c(S)cc1Cl`?
**A.** growth inhibition [1]: -0.3%; growth inhibition [2]: -11.7%; growth inhibition [3]: -13%; growth inhibition [4]: -7.15%; growth inhibition [5]: -5.2%; growth inhibition [6]: 5.35%

**Q.** With `OC1(c2cccc(C(F)(F)F)c2)CCNCC1` as the compound, how does the growth inhibition [1] read?
**A.** -21.8%

**Q.** And the growth inhibition [2]?
**A.** -13.5%

**Q.** What about the growth inhibition [3] of the same compound?
**A.** -7.4%

**Q.** And the growth inhibition [4]?
**A.** -6.9%

**Q.** What about the growth inhibition [5] of the same compound?
**A.** -22.6%

**Q.** What about the growth inhibition [6] of the same compound?
**A.** -8.3%

**Q.** Which growth inhibition [1] does the source give for `NC(=O)c1ncn2c(=O)n(CCCl)nnc12` here?
**A.** -17.2%

**Q.** And the growth inhibition [2]?
**A.** -9.4%

**Q.** And the growth inhibition [3]?
**A.** 1.4%

**Q.** What about the growth inhibition [4] of the same compound?
**A.** 19.5%

**Q.** What about the growth inhibition [5] of the same compound?
**A.** -4.15%

**Q.** And the growth inhibition [6]?
**A.** -47.2%

**Q.** Which results are given for `CCN1CCCC(Cl)C1` (stereo not given)?
**A.** growth inhibition [1]: 12.8%; growth inhibition [2]: -41%; growth inhibition [3]: 14.7%; growth inhibition [4]: -0.5%; growth inhibition [5]: -12.4%; growth inhibition [6]: 5.95%

**Q.** Which results are given for `CC[N+]1(C)CC2CCC1C2` (stereo not given)?
**A.** growth inhibition [1]: 4.55%; growth inhibition [2]: 17.1%; growth inhibition [3]: 14.5%; growth inhibition [4]: -39.9%; growth inhibition [5]: 5.85%; growth inhibition [6]: -11.8%

**Q.** Which growth inhibition [1] does the source give for `C/C([O-])=N\[N+](C)(C)Cc1ccccc1` here?
**A.** -4.65%

**Q.** What about the growth inhibition [2] of the same compound?
**A.** 0.8%

**Q.** What about the growth inhibition [3] of the same compound?
**A.** -11.7%

**Q.** And the growth inhibition [4]?
**A.** -23.4%

**Q.** What about the growth inhibition [5] of the same compound?
**A.** -6.6%

**Q.** And the growth inhibition [6]?
**A.** 5.8%

**Q.** What does the source list for `CCCCCCCCC(=O)N1CCOCC1`?
**A.** growth inhibition [1]: 17.4%; growth inhibition [2]: 7.15%; growth inhibition [3]: 18.3%; growth inhibition [4]: 16.4%; growth inhibition [5]: -0.8%; growth inhibition [6]: 8.8%

**Q.** With `Cn1nnc(/N=C/c2ccccc2)n1` as the compound, how does the growth inhibition [1] read?
**A.** 5.85%

**Q.** And the growth inhibition [2]?
**A.** -8.1%

**Q.** What about the growth inhibition [3] of the same compound?
**A.** -6.25%

**Q.** And the growth inhibition [4]?
**A.** -19.1%

**Q.** What about the growth inhibition [5] of the same compound?
**A.** 4.75%

**Q.** And the growth inhibition [6]?
**A.** 11.4%

**Q.** With `CCc1c(CNc2ccc(C(=O)NC(CC(=O)O)C(=O)O)cc2)ccc2nc(N)nc(N)c12` (stereo not given) as the compound, how does the growth inhibition [1] read?
**A.** 5.5%

**Q.** And the growth inhibition [2]?
**A.** -0.5%

**Q.** What about the growth inhibition [3] of the same compound?
**A.** 11.9%

**Q.** What about the growth inhibition [4] of the same compound?
**A.** 2.85%

**Q.** What about the growth inhibition [5] of the same compound?
**A.** -4%

**Q.** And the growth inhibition [6]?
**A.** 5.6%

**Q.** What does the source list for `[O-]C(=N/C(=N/[n+]1ccccc1)c1ccccc1)c1ccccc1`?
**A.** growth inhibition [1]: 12.2%; growth inhibition [2]: 10.9%; growth inhibition [3]: 4.2%; growth inhibition [4]: -9%; growth inhibition [5]: -4.05%; growth inhibition [6]: 2%

**Q.** Which results are given for `CC1(C)OC2COC3(CO)OC(C)(C)OC3C2O1` (stereo not given)?
**A.** growth inhibition [1]: -2.2%; growth inhibition [2]: 20.6%; growth inhibition [3]: 15.4%; growth inhibition [4]: -65.5%; growth inhibition [5]: 15.2%; growth inhibition [6]: 17.4%

**Q.** What does the source list for `Clc1ccc(C2=NCCO2)cc1`?
**A.** growth inhibition [1]: -23.8%; growth inhibition [2]: -32.1%; growth inhibition [3]: -5.75%; growth inhibition [4]: -11.8%; growth inhibition [5]: 4.85%; growth inhibition [6]: -26.3%

**Q.** Which results are given for `CCC(O)C(C)C(O)CC` (stereo not given)?
**A.** growth inhibition [1]: 7.9%; growth inhibition [2]: 14.7%; growth inhibition [3]: 2.6%; growth inhibition [4]: 13.3%; growth inhibition [5]: 13.2%; growth inhibition [6]: 17.5%

**Q.** What does the source list for `CNC(=O)C1CCCN1C(=O)C(Cl)Cl` (stereo not given)?
**A.** growth inhibition [1]: -1.95%; growth inhibition [2]: -10.6%; growth inhibition [3]: 0.9%; growth inhibition [4]: -21.9%; growth inhibition [5]: -10.8%; growth inhibition [6]: 14.2%
